Records with an inconclusive call do not appear. Active and inactive are the calls of the source. Calls follow the shape of the full dose curve. Starred links: 1 amine or outer side, 2 acyl side, 3 side chain; linkers in the order of their positions; H or OH if unused. Non-standard residues stand in square brackets, D forms with d. Residues, ends and D or L forms follow the SMILES beside them. ξ: configuration not given here. *: point of attachment. X4 = O=C(C1CC2(c3ccc(O)cc3)c3ccccc3NC2N1[*:1])[*:2]; ξW = NC(Cc1c[nH]c2ccccc12)C(=O)O; ξY = NC(Cc1ccc(O)cc1)C(=O)O; Hexanoyl = CCCCCC(=O)*
Assay: qHTS for inhibitors of Rabies Virus screened against the NCATS CANVASS Library (AID 1347402)
Conditions: Rabies virus infection cell assay; series mostly up to 45.9 µM

Structure (SMILES) | outcome
C[n+]1cc2cc(C(N)=O)[nH]c3c(=N)c(Cl)c(N)c1c23 | inactive
O=C(O)[C@@]12COC3(O)C1CCN1CC[C@H]3[C@@H]1c1c2[nH]c2ccccc12 | inactive
CCCCCC(=O)N[C@@H](CC(C)C)C(=O)N[C@H](C=O)CCC(=O)O (Hexanoyl-Leu-Glu-aldehyde) | inactive
C=CC(CCCCC)C1C(=O)NC(=O)C1C(=O)C1C2C(C)CC(C(=O)O)CC2CC1(O)C(=O)/C=C/C (stereo unspecified) | inactive
[C-]#[N+][C@@]12C(=O)[C@@H]3[C@@H](O[C@@]4(C(=O)N(C)c5cccc1c54)C3(C)C)C(=O)[C@@]2(C)C=C | inactive
C/C1=C/[C@@H](C)[C@H](O)[C@@H](O)/C=C/CC/C=C/C(=O)O[C@@H]1[C@H](C)C(=O)/C=C/CC1CC(=O)NC(=O)C1 | inactive
C=C1C[C@]23C=CC(=O)[C@@](C)(CCCC(C)C(=O)N[C@@H](CO)C(=O)O)[C@@H]2C[C@@H]1CC3 (stereo partly specified) | inactive
C/C=C/[C@H]1[C@H]2C(=O)c3c(O)c(C)c(O)c(C)c3[C@]1(C(=O)O)C(=O)C=C2C | inactive
C=CC(C)(C)C(=O)[C@@H](C)[C@@H]1CC[C@](C)(C=C)O1 | inactive
COC1C(O)C(OC(N)=O)C(Oc2ccc3c(O)c(NC(=O)c4ccc(O)c(CC=C(C)C)c4)c(=O)oc3c2C)OC1(C)C (stereo unspecified) | inactive
COc1cc(O)c2c3c(c(O)cc(C)c13)C(=O)OC2 | inactive
CC1(C)CC[C@]2(CO)CC[C@]3(C)C(=CCC4[C@@]5(C)CC[C@H](O)C(C)(C)C5CC[C@]43C)C2C1 (stereo partly specified) | inactive
C/C1=C\CC(=O)/C=C/C=C\c2csc(n2)[C@@H](C)NC(=O)C[C@@](S)([C@@H](C)C(=O)O)CC1 | inactive
C/C(=C\[C@H](C)C(=O)CCCC1CC(=O)NC(=O)C1)C(O)[C@@H](C)[C@H](O)C/C=C/CC/C=C/C(=O)O (stereo partly specified) | inactive
CC(O)/C=C/C1(O)C(C)(C)CC(O)CC1(C)O (stereo unspecified) | inactive
COc1ccc([C@@H]2c3cc4c(cc3C(=O)C(C)C2C)OCO4)cc1OC (stereo partly specified) | inactive

Structure (SMILES) | outcome
CCC1=C2CCCN3C(=O)O[C@H]([C@H]1OC(C)=O)[C@H]23 | inactive
C[C@@H](O)[C@H]1OC(=O)C=C2[C@]3(C)[C@H]4[C@H](OC(=O)[C@@]4(C)[C@@H](O)[C@H]4O[C@H]43)[C@H]3O[C@@]231 | inactive
CO[C@@H]1[C@H](O)[C@@H](C)O[C@@H](OC[C@@H]2C(C)OC(=O)/C=C/[C@H](C)C(O[C@@H]3O[C@H](C)CC4(OC(=O)O[C@@H]4C)C3O)[C@@H](C)CC(C)C(=O)/C=C/[C@H]3OC23)[C@@H]1OC (stereo partly specified) | inactive
O=Cc1ccc2n1C[C@@]1(C[C@H](O)[C@H](O)CO1)OC2 | inactive
Oc1ccc(C2c3c(O)cc(O)cc3[C@@H]3C(c4ccc(O)cc4)c4c(O)cc(O)cc4[C@H]23)cc1 (stereo partly specified) | inactive
C=C(C)CC[C@H](Cc1c(O)cc(O)c2c1O[C@H](c1ccc(O)cc1O)CC2=O)C(=C)C | inactive
CC[C@@H]1C[C@@]2(CC)OC(=O)[C@@]3(CC)OC(=O)[C@@H]1[C@@H]23 | inactive
CC(=O)[C@@H]1[C@@H](O)C[C@H]2[C@]3(C)CC[C@H]4C(C)(C)CCC[C@]4(CO)[C@H]3C[C@H]3OC(=O)[C@@H]1[C@@]32C | inactive
CCCCCCCCCCCCCCCC(=O)OC/C=C(\C)CCCC(C)CC(C)C(C)C (stereo unspecified) | inactive
O=Cc1ccc2n1C[C@]1(OC2)O[C@H](CO)[C@@H](O)[C@@H]1O | inactive
CC[C@H](C)[C@H](NC(=O)C(Cc1ccc(O)cc1)NC(=O)C(Cc1c[nH]c2ccccc12)NC(=O)[C@H](C)N)C(=O)N1C(C(=O)NC(Cc2ccc(O)cc2)C(=O)O)CC2(c3ccc(O)cc3)c3ccccc3NC12 (stereo partly specified) (H-A[ξW][ξY]I[X4][ξY]-OH) | inactive
CC(=O)NC[C@@H]1O[C@H](CC/C=C(C)/C(C)=C/C=O)[C@H](C)C[C@H]1O | inactive
C[C@@]12CCC[C@@](C)(C(=O)OP(=O)(O)OC[C@H]3O[C@@H](n4cnc5c(N)ncnc54)[C@H](O)[C@@H]3O)[C@H]1C[C@@H](O)[C@@]13C[C@@H](CC[C@@H]21)[C@](C)(O)C3 | inactive
C[C@H](CCC(O)C(C)(O)CO)[C@@]1(O)CC[C@@]2(C)C3=C(CC[C@@]21C)[C@@]1(C)CCC(OC(=O)CCC(=O)O)C(C)(C)[C@@H]1CC3 (stereo partly specified) | inactive
C/C1=C/[C@@H](C)[C@H](O)[C@@H](O)/C=C/CC/C=C/C(=O)O[C@@H]1[C@H](C)C(=O)CCCC1CC(=O)NC(=O)C1 | inactive

Source: PubChem BioAssay (NCATS)
